From PubChem BioAssay
UGM FP inh – inhibitors of M. tuberculosis UDP-galactopyranose mutase. AID 504406. P9WIQ1. purified UGM, fluorescence polarization probe displacement. actives 0.06% (n = 320,000). inhibition, % at 10 µM; in the data active means inhibition above about 10%, passing the limit was not always enough
Mtb hypoxia inh – Mtb hypoxia fluorescent reporter inhibition. fluorescence inhibition, % (test concentration not listed). M. tuberculosis hypoxia-regulated fluorescent reporter, fluorescence. actives 0.1% (n = 300,000); in the data active means fluorescence inhibition mostly above about 23%, no sharp cut-off; inactive means mostly below about 17%
FadD28 binding – M. tuberculosis FadD28 bisubstrate binding inhibition. AID 588549. actives 0.22% (n = 360,000). inhibition, % at 12.5 µM. FadD28 bisubstrate probe binding, fluorescence polarization; in the data active means inhibition above about 8.5%, passing the limit was not always enough
Mtb bLac sens – beta-lactam sensitization of Mtb H37Rv; M. tuberculosis H37Rv growth with meropenem, percent inhibition; inhibition, % at 25 µM; actives 0.27% (n = 330,000);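 further: growth measured after seven days incubation then overnight dye step; 0% = bacteria only wells and 100% = bacteria with antibiotic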
RecA intein inh – inhibitors of M. tuberculosis RecA intein splicing; P9WHJ3; actives 0.75% (n = 290,000); inhibition, % (no concentration beside the values); cell-free RecA intein splicing, fluorescence; AID 2221; in the data active means inhibition above about 30%;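 further: 0% = vehicle wells and 100% = reference inhibitor control wells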
Rv3671c inh – Rv3671c (M. tuberculosis) protease inhibition. actives 0.048% (n = 320,000). P9WHR9. inhibition, % at 5.96 µM; in the data active means inhibition above about 38%;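 further: extracellular domain of Rv3671c used as enzyme; 0% = enzyme with DMSO and 100% = no enzyme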
Target sequence (P9WHR9 whole entry, looked up, the tested form may be a part): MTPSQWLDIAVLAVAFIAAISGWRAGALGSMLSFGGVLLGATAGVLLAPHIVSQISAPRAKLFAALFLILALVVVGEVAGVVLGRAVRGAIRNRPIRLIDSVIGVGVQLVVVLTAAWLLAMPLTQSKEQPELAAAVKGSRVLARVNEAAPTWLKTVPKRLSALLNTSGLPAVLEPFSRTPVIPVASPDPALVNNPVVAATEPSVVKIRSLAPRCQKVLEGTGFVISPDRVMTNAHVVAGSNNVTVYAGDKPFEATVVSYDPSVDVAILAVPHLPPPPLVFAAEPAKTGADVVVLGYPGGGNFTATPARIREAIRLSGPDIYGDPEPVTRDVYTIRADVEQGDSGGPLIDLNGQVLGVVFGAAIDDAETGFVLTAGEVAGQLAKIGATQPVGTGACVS
GFP chromo cs – counter-screen GFP chromophore formation inhibition; EC50, µM; shares compounds with RecA intein inh; actives 83% (n = 2,100); cell-free GFP chromophore formation, fluorescence; AID 434968
Starred values were filed as active, the others as inactive; i = inactive; / = not tested or not shown; ! = a repeat was not active. Rows were chosen to be rich in hits. Some 0.92% of all compounds tested hit in one or more screens of this group. Unless noted, how the calls were made is not given here.

SMILES	UGM FP inh	Mtb hypoxia inh	FadD28 binding	Mtb bLac sens	RecA intein inh	Rv3671c inh	GFP chromo cs
CCn1c(SCC(=O)Nc2nc(-c3ccc(C)cc3)cs2)nnc1-c1ccccc1O	0	/	-5	-2	38*	-53	>38
O=C(Cc1ccc(F)cc1)Nc1c(C(=O)N2CCN(c3ncccn3)CC2)oc2ccccc12	-2	15	0	5	-2	2	/
O=C(N/N=C/c1ccc(O)c(Br)c1)c1cc2c(ccc3ccccc32)o1	-1	/	-2	1	-4	/	/
Oc1c(C=C2N=c3ccccc3=N2)sc(=S)n1-c1ccc(F)cc1	-4	8	-1	-1	0	-2	/
Cc1[nH]nc2c1C(c1c[nH]c3ccccc13)C(C#N)=C(N)O2 (stereo not drawn)	4	/	-1	1	90*	1	7.5*
COc1ccc(/C=C/C(=O)N2CCN(c3ccccn3)CC2)cc1	1	-2	/	5	-1	/	/
O=C(NCCN1CCOCC1)c1ccncc1	-1	9	-1	-1	0	5	/
COc1ccccc1NC(=O)C1=C(C)Nc2nnnn2C1c1ccncc1 (stereo not drawn)	1	4	-3	-6	39*	-2	>38
COc1cc2c(cc1OC)C1(NCC2)C(=O)Nc2ccccc21 (stereo not drawn)	4	2	-3	3	0	4	/
CCCCCC(=O)Cc1cc(O)cc2c1C(=O)Oc1cc(O)c(C(=O)O)c(CCCCC)c1O2	5	/	/	-5	66*	-44	7.2*
CCOc1cc(/C=C(\C#N)C(=O)Nc2cccc(C(=O)O)c2)ccc1OCc1ccccc1Cl	1	/	-4	4	/	2	/
O=C(Cn1cnc2c(nnn2-c2ccc(F)cc2)c1=O)NCC1CCCO1 (stereo not drawn)	0	-1	-3	-2	1	-5	/
CCOC(=O)/C(C#N)=C1/SC(CC)C(=O)N1c1ccc(Br)cc1 (stereo not drawn)	0	-6	-1	-12	5	4	/
CCCCCCn1c(N2CCC(C(N)=O)CC2)nc2c1c(=O)n(C)c(=O)n2C	1	/	-2	8	47*	-6	>38
Cc1cc(C(=O)c2ccc(C(C)(C)C)cc2)c(NC(=O)CCl)s1	-2	21	-1	99	67*	-19	34*
N#Cc1c2ncn(CC(=O)c3ccc(Br)cc3)c(=O)c2c2n1CCC2	1	/	-2	4	0	8	/
CC(C)(C)c1[nH]nc2c1C(c1ccccc1OC(=O)N1CCOCC1)C(C#N)=C(N)O2 (stereo not drawn)	3	-3	2	1	/	-4	/
Cc1ccc(-n2nnc3c(SCC(=O)NCC4CCCO4)ncnc32)cc1 (stereo not drawn)	-1	6	-2	72	40*	9	>38
COc1cccc(NC(=O)c2nc(S(C)(=O)=O)ncc2Cl)c1	0	/	-3	99	63*	-3	25*
Cc1sc(NC(=O)C2CSC3(C)CCC(=O)N23)nc1-c1ccc(F)cc1 (stereo not drawn)	-2	3	-1	4	1	-20	/
O=C(O)c1ccccc1O	2	19	0	-3	-2	9	/
C/C(CC(=O)Nc1cc(C)ccn1)=N\NC(=O)c1ccncc1	1	/	-2	99	75*	-19	17*
Cc1ccc(C)n1-c1ccc(C(=O)O)cc1	2	/	/	-5	-1	-9	/
COC(=O)c1nc(-c2ccc3c(n2)C(=O)C(N)=C(OC)C3=O)c(N)c(-c2ccc(OC)c(OC)c2O)c1C	2	18	5	66	94*	-52	0.84*
O=C(Cn1nnc(-c2ccccc2Cl)n1)Nc1cccc(S(=O)(=O)N2CCCC2)c1	0	5	-1	1	/	-42	/
SMILES	UGM FP inh	Mtb hypoxia inh	FadD28 binding	Mtb bLac sens	RecA intein inh	Rv3671c inh	GFP chromo cs
Cc1nn(-c2ccccc2)c(C)c1C(=O)OC(C)C(=O)Nc1ccc(C(N)=O)cc1 (stereo not drawn)	0	-2	-1	-4	/	-2	/
O=C1/C(=C\c2ccc(O)c(O)c2)C(c2ccccc2)=NN1c1ccccc1	/	8	0	/	4	/	/
COC1(OC)C(/C=C/c2ccc(Cl)cc2)C(C#N)(C#N)C1(OC)OC (stereo not drawn)	-3	/	-6	22	73*	0	>38
CC1=NN(c2ccc(C)c(C)c2)C(=O)C1C(c1cccc(O)c1)C1C(=O)N(c2ccc(C)c(C)c2)N=C1C (stereo not drawn)	9	-1	-2	10	95*	-176	0.91*
CCOC(=O)c1cc(-c2ccccc2C)nn1CC1CC(c2ccc(OC)cc2)=NO1 (stereo not drawn)	-1	7	0	12	/	-8	/
COc1cc(C2C(C#N)=C(N)Oc3n[nH]c(C)c32)cc2c1OCO2 (stereo not drawn)	0	6	-1	-8	92*	-4	4.9*
COCCNC(=O)C(c1cccs1)N(CCc1ccccc1)C(=O)Cn1nnc2ccccc21 (stereo not drawn)	0	5	-3	-5	-2	2	/
Cc1ccc(N(C(=O)CNC(=O)c2ccco2)C(C(=O)NC2CCCCC2)c2cccnc2)cc1C (stereo not drawn)	0	4	-4	-1	-1	2	/
CC(C)(C)c1csc(Sc2ccc([N+](=O)[O-])cn2)n1	0	5	-1	39	32*	3	9.2*
CCOC(=O)c1c(C)oc2c1c(C=NCCC(=O)O)c(O)c1ccccc12	-1	9	5	1	34*	-20	34*
CCCn1c(=O)[nH]c(=O)c2c1nc(-c1ccc(OC(F)F)c(OC)c1)n2CCOC	1	3	-2	-17	53*	-5	>38
CCOC(=O)C1Nc2ccc(Br)cc2C2C=CCC12 (stereo not drawn)	0	1	-2	7	10	-4	/
COc1ccc(C2=NN(c3ccc(C(=O)O)cc3)C(c3ccc(OC)c(OC)c3)C2)cc1 (stereo not drawn)	0	-6	37*	2	i	17	/
CCCCCOP(=O)(OCCCCC)C1(NS(=O)(=O)c2ccccc2)C=CC(=O)c2ccccc21 (stereo not drawn)	-3	13	-3	-3	81*	-17	6.7*
CC1=C(C)/C(=N\OS(=O)(=O)c2ccccc2)C=CC1=O	6	/	-1	100	41*	-4	/
COc1ccc(C2C(C#N)=C(N)Oc3n[nH]c(C)c32)cc1Cn1cc([N+](=O)[O-])cn1 (stereo not drawn)	3	/	0	0	76*	-6	12*
CCOC(=O)CS(=O)(=O)c1nc(-c2ccc(F)cc2)cc(C(F)(F)F)n1	-1	/	-3	96	74*	-11	6*
CC1CCN(c2c(NCC3CCC(C(=O)NCCc4ccccc4)CC3)c(=O)c2=O)CC1 (stereo not drawn)	0	-7	-1	-4	-2	-4	/
Cc1ccc(OCC(=O)Nc2ccc3c(c2)OCO3)c([N+](=O)[O-])n1	-1	7	-3	7	0	-4	/
O=C(c1ccc(NS(=O)(=O)c2ccc3[nH]c(=O)[nH]c3c2)cc1)N1CCN(c2ccccc2)CC1	-2	5	-1	8	/	-4	/
COc1cccc(/C=C2\SC(=S)N(CCCC(=O)N(CCO)c3ccccc3)C2=O)c1	1	8	-1	2	37*	-2	32*
O=[N+]([O-])c1ccc(Sc2cccc[n+]2[O-])c2nonc12	/	/	2	/	45*	/	19*
